The panel holds about 83,000 compounds, 20% with a hit somewhere; the sample as a whole holds those more often.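 Step 1: grow cells in 96-well plates. Step 2: add test compound at a single concentration. Step 3: incubate 48 h. Step 4: record percent growth.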 Activity calls are given as the source filed them. Rule for the calls: active = growth percent below 10; inactive = the rest.

The subject of this experiment is CCRF-CEM leukemia. Nature of the experiment: NCI-60 one-dose screen, 48 h (100 = growth as untreated, 0 = no growth, -100 = all killed). Conditions: 10 µM unless noted.
Turning to `CCC(=O)Nc1ccc(-c2nc(-c3cccc(O)c3)c(-c3ccnc(Br)c3)[nH]2)cc1`, the growth is 22.4% (inactive). The same measure for `NC(=O)c1c(NC(=O)c2cccc(OC(F)(F)F)c2)sc2c1CCC(=O)C2`: 8.53% (active); for `COc1cc(C2=NN(C(C)=O)C(c3ccc(N4CCOCC4)cc3)C2)cc(OC)c1OC` (centres undefined): 97.3% (inactive); for `CCC(=O)Nc1cc(Nc2cc(NC3CC3)n3ncc(C#N)c3n2)ccc1C`: 17.1% (inactive).

For `O=C(CSc1ccc(-c2nc3ccccc3[nH]2)cn1)N1CCN(c2ccccc2F)CC1`, the growth was 28.2% (inactive).

For the compound `NCCN1CCN(c2nc(-c3ccccc3)nc3nc(-c4ccccc4)oc23)CC1`, the growth is 1.25% (active). For the compound `CCN(CC)Cc1c(-c2cccc(OC(F)(F)F)c2)[nH]c2ccc(N3CCCC3)cc2c1=O`, the growth was 98.4% (inactive). Take `C#C[C@]1(O)CC[C@H]2[C@@H]3CC=C4c5sc(-c6ccc(OC)cc6)nc5CC[C@]4(C)[C@H]3CC[C@@]21C`: the growth is 26.8% (inactive).

For the compound `C#C[C@]1(O)CC[C@H]2[C@@H]3CC=C4c5sc(Nc6cc(OC)ccc6OC)nc5CC[C@]4(C)[C@H]3CC[C@@]21C`, the growth was 13.9% (inactive).

Turning to `O=C(Nc1cccc(-c2nc(-c3ccc(NC(=O)c4cccnc4)cc3Cl)no2)c1)Nc1ccc(NC(=O)C2CC2)c(C(F)(F)F)c1`, the growth was -16.3% (active). With `O=C(Nc1ccc(-c2nc(-c3cccc(O)c3)c(-c3ccnc(Br)c3)[nH]2)cc1)c1ccccc1`, the growth was 3.66% (active). For `COc1ccccc1N1CCN(C2=NN=C(c3cccc(Cl)c3)c3ccccc3C2)CC1`, the growth was 10.1% (inactive). `O=C(NNc1nc2cc(F)c(F)cc2n2cccc12)c1ncccn1`: the growth was 12.7% (inactive). As to `O=C(CN1C(=O)CSC1=O)Nc1ccc(C(=O)/C=C/c2cc3ccccc3nc2Cl)cc1`, the growth is 45.5% (inactive). In the case of `O=C(C[n+]1ccnc2ccccc21)c1ccc(O)c(O)c1`, the growth was 4.57% (active). For `Cn1ccnc1C(=O)/C=C/c1ccc(C(=O)Nc2ccc(NC(=O)CCNC(=O)c3csc(Br)n3)cc2)cc1`, the growth was 12.9% (inactive). In the case of `COc1ccc(Oc2ccc(C3CC(c4cc(OC)c(OC)c(OC)c4)=NN3C(C)=O)cc2)cc1` (centres undefined), the growth is 37.7% (inactive). Turning to `O=C1/C(=C/c2ccccc2[N+](=O)[O-])Oc2ccc(O)cc21`, the growth is -2.68% (active). On to `O=c1c2ccccc2nc(COc2ccccc2)n1/N=C/C=C/c1ccccc1`, for which the growth was 84.3% (inactive). `C#C[C@]1(O)CC[C@H]2[C@@H]3CC=C4c5sc(C6CC6)nc5CC[C@]4(C)[C@H]3CC[C@@]21C`: the growth was 58.7% (inactive). For the compound `Cc1ccc(S(=O)(=O)N/N=C/c2cn(-c3ccc(F)cc3)nc2-c2ccc(S(C)(=O)=O)cc2)cc1`, the growth was 103% (inactive). With `C#C[C@]1(O)CC[C@H]2[C@@H]3CC=C4c5sc(-c6ccccn6)nc5CC[C@]4(C)[C@H]3CC[C@@]21C` the figure was 37.5% (inactive); with `CCOC(=O)c1c(NC(=O)c2cccc(C(F)(F)F)c2)sc2c(CN3CCN(C)CC3)c(O)ccc12`, -23.8% (active); with `CCOC(=O)Nc1ccc(-c2nc(-c3cccc(O)c3)c(-c3ccnc(Br)c3)[nH]2)cc1`, 22.9% (inactive). In the case of `COc1ccc(NS(=O)(=O)c2ccc(-c3cnc(C4CC4)o3)cc2)cc1Cl`, the growth was 17.2% (inactive). The same measure for `O=S(=O)(Nc1ccc(I)c(Cl)c1)c1ccc(-c2cnc(C3CC3)o2)cc1`: 14.1% (inactive).

Regarding `O=S(=O)(Nc1ccc2c(c1)OC(F)(F)O2)c1ccc(-c2cnc(C3CC3)o2)cc1`, the growth was 24.1% (inactive). The same measure for `O=C(CN1CCN(c2cc(=O)n(-c3ccccc3)c3ccccc23)CC1)Nc1ccc([N+](=O)[O-])cc1`: 98% (inactive); for `CN(c1ccc(Cl)cc1)S(=O)(=O)c1ccc(-c2cnc(C3CC3)o2)cc1`: 17.1% (inactive); for `O=C(/C=C/c1cn(-c2ccccc2)nc1-c1ccc(Cl)cc1)c1cc2ccccc2oc1=O`: 50.7% (inactive). Consider `O=C1C[C@@H](c2ccccc2)Oc2c(Cc3ccccc3O)c(O)c(Cc3cc(Cc4cc(Cc5ccccc5O)ccc4O)ccc3O)c(O)c21`, for which the growth is 91.5% (inactive).

With `CCC(CC)N1C(=O)/C(=c2\sc3n(c2=O)C2C(NN=3)N(CC)C(=O)N2CC)c2ccccc21` (centres undefined), the growth is 15.8% (inactive). With `COC(=O)Nc1ccc(-c2nc(-c3cccc(O)c3)c(-c3ccnc(Br)c3)[nH]2)cc1` the figure was 22.8% (inactive); with `CC(=O)Nc1ccc(NC(=O)Nc2cccc(-c3nc(-c4ccc(NC(=O)c5cccs5)cc4Cl)no3)c2)cc1C(F)(F)F`, 6.64% (active).

The record behind these values is PubChem BioAssay (NCI).
